Source: PubChem BioAssay
Activity calls are given as the source filed them.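 How the source made its calls: active means viability loss from added drug above about 55%, and viability with drug at most 40%, in both replicates (limit read from the data, passing the limit was not always enough); inconclusive means both conditions met in only one replicate; inactive means neither replicate meets both conditions.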

Assay: MRP1 drug-resistance reversers in H69AR cells – cell-based, doxorubicin co-treatment, pilot screen (AID 601)
Conditions: H69AR cells + 2 uM doxorubicin, CellTiter-Glo, 72 h; at 10 µM; stronger effect = higher value

| Compound | differential viability (reversal) |
| --- | --- |
| COc1cc(OC)cc(-n2nnnc2SCC(=O)N2CCCC2)c1 | -4.62% (inactive) |
| O=C(O)c1cc(Cl)c(Cl)cc1C(=O)N1CCCC1 | -2.26% (inactive) |
| Nn1c(CSc2nc3ccccc3o2)nnc1CSc1nc2ccccc2o1 | 24.1% (inactive) |
| CN=C1CC(C)(C)CC(=O)/C1=C(/O)CCC(=O)NC | 10.2% (inactive) |
| CCOC(=O)c1ccc(NC(=O)c2ccc(NS(C)(=O)=O)cc2)cc1 | 3.85% (inactive) |
| CCN(CC)CCCN(Cc1cc2cc(OC)ccc2[nH]c1=O)C(=O)Nc1ccccc1 | 3.46% (inactive) |
| O=C(COC(=O)CCC(=O)c1cccs1)NCc1ccco1 | 2.55% (inactive) |
| O=C(Cn1cnc2ccccc2c1=O)NCCC(=O)N1CCN(Cc2ccccc2)CC1 | 4.66% (inactive) |
| CC(C)C(c1nnnn1CC1CCCO1)N1CCN(Cc2ccc3c(c2)OCO3)CC1 (centres undefined) | 4.93% (inactive) |

Same assay, conditions: H69AR cells + 2 uM doxorubicin, CellTiter-Glo, 72 h; measured here: viability with 2 uM doxorubicin; at 10 µM; stronger effect = lower value

| Compound | viability |
| --- | --- |
| FC(F)(F)c1cccc(N2CCN(c3nnnn3-c3ccccc3)CC2)c1 | 84.4% |
| COC(=O)c1cc2oc(C)cc2n1CC(=O)Nc1ccc(C)c(C)c1 | 87.1% |
| Cc1cc2oc(=O)cc(C)c2c(=O)o1 | 96.6% |
| CC(Oc1ccc(Cl)cc1Cl)C(=O)Nc1ncccn1 (centres undefined) | 87.7% |
| CC(C(=O)NCCCN1CCOCC1)n1cccc1C(=O)c1ccccc1 (centres undefined) | 89.3% |
| CC(C)(C)NCc1cc2ccccc2[nH]c1=O | 83.3% |
| Cc1ccc(-c2noc(-c3ccccc3C(=O)NCC3CCCO3)n2)cc1 (centres undefined) | 94.4% |
| Cc1cc(Nc2ccc(C(=O)O)cc2)n2nc(C)nc2n1 | 99.2% |
| O=C(CSc1nnnn1C1CCCCC1)N1CCc2ccccc21 | 90.2% |
| Cc1cc(C)c2c(n1)nn1c(N3CCN(c4cccc(Cl)c4)CC3)cc(C)nc21 | 16.7% |
| CC(=O)NC(Cc1cc(C)ccc1C)C(=O)N1CCN(C(=O)Nc2ccc(C(C)=O)cc2)CC1 (centres undefined) | 94% |
| Cc1nnc(SCCn2c(N3CC(C)CC(C)C3)nc3c2c(=O)n(C)c(=O)n3C)s1 (centres undefined) | 98.2% |
| CC(C)CCNC(=O)NC(=O)CN1C(=O)NC2(CCCCC2)C1=O | 101% |
| COc1ccc(C(=O)Nc2cccc(-c3nc4ncccc4o3)c2C)cc1OC | 91.2% |
| Cc1ccc(S(=O)(=O)NCC2CCC(C(=O)NCCCN3CCOCC3)CC2)cc1 (centres undefined) | 96.6% |
| Cc1ccc(NC(=O)CSc2nnc(-c3ccncc3)n2C)cc1C | 88.8% |
| O=C(OCC#CCSc1nnc(-c2ccncc2)o1)c1cccs1 | 83.3% |
| O=C(NCc1cccnc1)C1c2ccccc2C(=O)N1Cc1ccco1 (centres undefined) | 81.3% |
| CCc1nnc(NC(=O)CSc2nnc3scc(-c4ccc(C)cc4)n23)s1 | 96.7% |
| CC(C)(C)C(=O)Oc1cc(N)n(S(=O)(=O)c2ccccc2)n1 | 83.5% |

| Compound | viability |
| --- | --- |
| Cc1cnc(NC(=O)CSc2nc3ccccc3c(=O)[nH]2)s1 | 82.5% |
| O=C(CCN1C(=O)c2ccccc2C1=O)OCN1C(=O)c2ccccc2C1=O | 102% |
| CCOC(=O)CNC(=O)c1c(C)nn(-c2ccccc2)c1Cl | 90.9% |
| COc1ccc(NC(=O)CN2CCN(CC(=O)Nc3cc(OC)cc(OC)c3)CC2)cc1 | 88.4% |
| CCCn1nc(NS(=O)(=O)c2ccccc2)c2cc3ccccc3nc21 | 94.9% |
| CCOC(=O)C1=C(C)NC(C)=C(C(=O)OCC)C1c1cc(N)ccc1OC(F)F | 106% |
| CC1=C(C(=O)OCc2ccccc2)C(c2ccc(C)o2)C2=C(CCCC2=O)N1 (centres undefined) | 89.1% |
| O=C(Nc1ccccc1-c1ccccc1)NC1CCN(CC(=O)N2CCOCC2)CC1 | 91.4% |
| CCN(C1CCCCC1)S(=O)(=O)c1ccc(OC)c(C)c1 | 77.4% |
| Cc1ccccc1N(C)S(=O)(=O)c1ccc2[nH]cc(C(=O)NCC3CCCO3)c(=O)c2c1 (centres undefined) | 87.5% |
| COc1ccc(N2C(=O)CC(N3CCN(c4ccccc4F)CC3)C2=O)cc1 (centres undefined) | 103% |
| COc1cc(OC)cc(-n2nnnc2SCC(=O)N2CCCC2)c1 | 92% |
| O=C(O)c1cc(Cl)c(Cl)cc1C(=O)N1CCCC1 | 101% |
| Nn1c(CSc2nc3ccccc3o2)nnc1CSc1nc2ccccc2o1 | 78.6% |
| CN=C1CC(C)(C)CC(=O)/C1=C(/O)CCC(=O)NC | 92.1% |
| CCOC(=O)c1ccc(NC(=O)c2ccc(NS(C)(=O)=O)cc2)cc1 | 79% |
| CCN(CC)CCCN(Cc1cc2cc(OC)ccc2[nH]c1=O)C(=O)Nc1ccccc1 | 74.3% |
| O=C(COC(=O)CCC(=O)c1cccs1)NCc1ccco1 | 77.3% |
| O=C(Cn1cnc2ccccc2c1=O)NCCC(=O)N1CCN(Cc2ccccc2)CC1 | 85.2% |
| CC(C)C(c1nnnn1CC1CCCO1)N1CCN(Cc2ccc3c(c2)OCO3)CC1 (centres undefined) | 90.3% |

Same assay, conditions: H69AR cells, CellTiter-Glo, 72 h; compound alone cytotoxicity; at 10 µM

| Compound | viability |
| --- | --- |
| FC(F)(F)c1cccc(N2CCN(c3nnnn3-c3ccccc3)CC2)c1 | 84.7% |
| COC(=O)c1cc2oc(C)cc2n1CC(=O)Nc1ccc(C)c(C)c1 | 83.8% |
| Cc1cc2oc(=O)cc(C)c2c(=O)o1 | 108% |
| CC(Oc1ccc(Cl)cc1Cl)C(=O)Nc1ncccn1 (centres undefined) | 97.2% |
| CC(C(=O)NCCCN1CCOCC1)n1cccc1C(=O)c1ccccc1 (centres undefined) | 95% |
| CC(C)(C)NCc1cc2ccccc2[nH]c1=O | 93.2% |
| Cc1ccc(-c2noc(-c3ccccc3C(=O)NCC3CCCO3)n2)cc1 (centres undefined) | 100% |
| Cc1cc(Nc2ccc(C(=O)O)cc2)n2nc(C)nc2n1 | 109% |
| O=C(CSc1nnnn1C1CCCCC1)N1CCc2ccccc21 | 87.1% |
| Cc1cc(C)c2c(n1)nn1c(N3CCN(c4cccc(Cl)c4)CC3)cc(C)nc21 | 23.1% |
| CC(=O)NC(Cc1cc(C)ccc1C)C(=O)N1CCN(C(=O)Nc2ccc(C(C)=O)cc2)CC1 (centres undefined) | 88.7% |
| Cc1nnc(SCCn2c(N3CC(C)CC(C)C3)nc3c2c(=O)n(C)c(=O)n3C)s1 (centres undefined) | 95.9% |
| CC(C)CCNC(=O)NC(=O)CN1C(=O)NC2(CCCCC2)C1=O | 96.9% |
| COc1ccc(C(=O)Nc2cccc(-c3nc4ncccc4o3)c2C)cc1OC | 92.8% |
| Cc1ccc(S(=O)(=O)NCC2CCC(C(=O)NCCCN3CCOCC3)CC2)cc1 (centres undefined) | 88.6% |
| Cc1ccc(NC(=O)CSc2nnc(-c3ccncc3)n2C)cc1C | 92.2% |
| O=C(OCC#CCSc1nnc(-c2ccncc2)o1)c1cccs1 | 82% |
| O=C(NCc1cccnc1)C1c2ccccc2C(=O)N1Cc1ccco1 (centres undefined) | 92.9% |
| CCc1nnc(NC(=O)CSc2nnc3scc(-c4ccc(C)cc4)n23)s1 | 96.6% |
| CC(C)(C)C(=O)Oc1cc(N)n(S(=O)(=O)c2ccccc2)n1 | 87.1% |

| Compound | viability |
| --- | --- |
| Cc1cnc(NC(=O)CSc2nc3ccccc3c(=O)[nH]2)s1 | 93.3% |
| O=C(CCN1C(=O)c2ccccc2C1=O)OCN1C(=O)c2ccccc2C1=O | 91.8% |
| CCOC(=O)CNC(=O)c1c(C)nn(-c2ccccc2)c1Cl | 90% |
| COc1ccc(NC(=O)CN2CCN(CC(=O)Nc3cc(OC)cc(OC)c3)CC2)cc1 | 83.1% |
| CCCn1nc(NS(=O)(=O)c2ccccc2)c2cc3ccccc3nc21 | 120% |
| CCOC(=O)C1=C(C)NC(C)=C(C(=O)OCC)C1c1cc(N)ccc1OC(F)F | 111% |
| CC1=C(C(=O)OCc2ccccc2)C(c2ccc(C)o2)C2=C(CCCC2=O)N1 (centres undefined) | 103% |
| O=C(Nc1ccccc1-c1ccccc1)NC1CCN(CC(=O)N2CCOCC2)CC1 | 99.3% |
| CCN(C1CCCCC1)S(=O)(=O)c1ccc(OC)c(C)c1 | 93.1% |
| Cc1ccccc1N(C)S(=O)(=O)c1ccc2[nH]cc(C(=O)NCC3CCCO3)c(=O)c2c1 (centres undefined) | 91.7% |
| COc1ccc(N2C(=O)CC(N3CCN(c4ccccc4F)CC3)C2=O)cc1 (centres undefined) | 105% |
| COc1cc(OC)cc(-n2nnnc2SCC(=O)N2CCCC2)c1 | 87.4% |
| O=C(O)c1cc(Cl)c(Cl)cc1C(=O)N1CCCC1 | 98.7% |
| Nn1c(CSc2nc3ccccc3o2)nnc1CSc1nc2ccccc2o1 | 103% |
| CN=C1CC(C)(C)CC(=O)/C1=C(/O)CCC(=O)NC | 102% |
| CCOC(=O)c1ccc(NC(=O)c2ccc(NS(C)(=O)=O)cc2)cc1 | 82.9% |
| CCN(CC)CCCN(Cc1cc2cc(OC)ccc2[nH]c1=O)C(=O)Nc1ccccc1 | 77.7% |
| O=C(COC(=O)CCC(=O)c1cccs1)NCc1ccco1 | 79.8% |
| O=C(Cn1cnc2ccccc2c1=O)NCCC(=O)N1CCN(Cc2ccccc2)CC1 | 89.8% |
| CC(C)C(c1nnnn1CC1CCCO1)N1CCN(Cc2ccc3c(c2)OCO3)CC1 (centres undefined) | 95.3% |
